VDR inh = blocks the human vitamin D receptor. Potency, µM, usual class: inhibitors. P11473. VDR-SRC2-3 peptide fluorescence polarization, 2 h. AID 504847. hit rate 0.93% among 400,000
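VDR–SRC2-3 interaction, FP format. Cmpds 23 nl via pintool, brief spin, 2 h ambient incubation.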
KAT2A inh = inhibitors of human GCN5L2 histone acetyltransferase; GCN5L2 HAT assay, ThioGlo1 CoA-SH fluorescence; Q92830; Potency, µM (top dose mostly 58.9 µM), actives largely listed as inhibitors; hit rate 0.21% among 390,000
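qHTS, 1536-well. 20nM enzyme, pH 7.5 HEPES/EDTA/Tween-20 buffer; 15 min compound preinc., RT. Start: 75uM H3(1-25), 70uM AcCoA, 50uM ThioGlo1. Read Ex340/Em540 at t=0 (autofluorescence flag) and t=20 min.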
TrxR1 substrate = rat thioredoxin reductase 1 substrate activity. purified TrxR1 substrate turnover, NADPH consumption readout. Potency, µM (highest dose often 114 µM). hit rate 0.01% among 390,000. O89049; note: nearly all actives have a fitted effect of over 50% in size
Target sequence (O89049 whole entry, looked up): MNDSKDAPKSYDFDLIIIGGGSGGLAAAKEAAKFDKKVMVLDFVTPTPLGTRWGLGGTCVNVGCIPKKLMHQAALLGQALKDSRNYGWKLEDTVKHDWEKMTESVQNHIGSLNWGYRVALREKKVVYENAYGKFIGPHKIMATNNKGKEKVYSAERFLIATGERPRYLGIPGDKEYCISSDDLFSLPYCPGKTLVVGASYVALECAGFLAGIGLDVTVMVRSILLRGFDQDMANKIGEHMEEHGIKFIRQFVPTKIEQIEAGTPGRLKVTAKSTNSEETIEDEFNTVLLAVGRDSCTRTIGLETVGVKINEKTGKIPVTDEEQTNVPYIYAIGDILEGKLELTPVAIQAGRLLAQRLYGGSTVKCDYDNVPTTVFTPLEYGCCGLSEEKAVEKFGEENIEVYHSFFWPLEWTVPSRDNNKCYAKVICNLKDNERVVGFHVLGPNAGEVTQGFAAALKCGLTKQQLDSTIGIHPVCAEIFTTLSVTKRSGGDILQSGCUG
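Rat TrxR1, dispensed at 90 nM, was prereduced with 400 uM NADPH (final) for 5 min at ~22 deg C, then incubated with compound 15 min before 400 uM selenite. A first-read NADPH fluorescence drop versus no-compound background flagged substrates.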
rTrxR1 inhibitor = inhibitors of rat thioredoxin reductase 1; hit rate 1% among 390,000; Potency, µM (series often up to 114 µM), most hits filed as inhibitors; O89049; recombinant rTrxR1, NADPH fluorescence consumption, selenite substrate; note: nearly all actives have a fitted effect of over 65% in size
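Rat TrxR1 (90 nM in the dispensed reagent) was pre-reduced with 400 uM NADPH for 5 min at room temperature, then incubated with compound for 15 min. After 400 uM selenite was added, NADPH fluorescence (Ex 340/Em 450 nm) was followed for 8 min.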
A number is an active result; [ ] = dose if it differs, or a comment. In the library only some 1.8% were active in any assay of this set; here they are far more common. Calls come from the whole dose curve; as a rule, active = well fitted curve in the direction sought with a large enough effect; inconclusive = small, poorly fitted or top-dose-only effect, or another doubt; inactive = no such curve, though single readings can be large; an effect the other way counts as inactive or inconclusive.

For O=C(O)c1cccc(-n2sc3ccccc3c2=O)c1 the results were VDR inh 7.08µM, KAT2A inh 1.26µM, TrxR1 substrate inactive and rTrxR1 inhibitor inactive.
For Cc1nc([N+](=O)[O-])cn1CC(O)c1ccc2c(c1)OCO2 (configuration not stated) the results were TrxR1 substrate inactive and rTrxR1 inhibitor inactive.
`CCn1c2ccccc2c2cc(/C=C3/C=Cc4ccccc43)ccc21` gave TrxR1 substrate inactive and rTrxR1 inhibitor inactive.
Cc1ccc(Nc2ncnc3nc[nH]c23)cc1 was read as VDR inh inactive, TrxR1 substrate inactive and rTrxR1 inhibitor inactive.
Cc1cc(=O)[nH]c2ccc(O)cc12 was read as TrxR1 substrate inactive and rTrxR1 inhibitor inactive.
COc1ccc(-c2cc3ccc(OC(C)C(=O)O)cc3oc2=O)cc1 (configuration not stated) was read as VDR inh inactive, KAT2A inh inconclusive, TrxR1 substrate inactive and rTrxR1 inhibitor 70.8µM.
Cc1ccc(CNC(=O)CCCOc2cc(=O)n(C)c3ccccc23)o1 was read as VDR inh inactive, KAT2A inh inactive, TrxR1 substrate inactive and rTrxR1 inhibitor 39.8µM.
Screening CCC(=O)NCCCC[C@H](NC(=O)OCc1ccccc1)C(=O)Nc1ccc2c(C)cc(=O)oc2c1 returned VDR inh inactive and KAT2A inh inactive.
C=C1C(=O)OC2C[C@@]3(C)CCCC(C)C3=CC12 (some centres not stated) was read as VDR inh 40µM and KAT2A inh inactive.
Screening Fc1ccc(C[n+]2csc3ccccc32)cc1 returned VDR inh 40µM, KAT2A inh inactive, TrxR1 substrate inactive and rTrxR1 inhibitor inactive.
For CC(C)C[C@H](NC(=O)[C@H](CCCCN)NC(=O)[C@H](CCC(N)=O)NC(=O)[C@H](Cc1cnc[nH]1)NC(=O)[C@H](Cc1cnc[nH]1)NC(=O)[C@@H](N)C(C)C)C(=O)N[C@H](C(=O)N[C@@H](Cc1ccccc1)C(=O)N[C@@H](Cc1ccccc1)C(=O)N[C@@H](C)C(=O)N[C@@H](CCC(=O)O)C(=O)N[C@@H](CC(=O)O)C(=O)N[C@H](C(=O)NCC(=O)N[C@@H](CO)C(=O)N[C@@H](CC(N)=O)C(=O)N[C@@H](CCCCN)C(=O)O)C(C)C)C(C)C the results were VDR inh inactive and KAT2A inh inactive.
`COc1ccc(C(=O)c2no[n+]([O-])c2C(=O)c2ccc(OC)cc2)cc1` gave VDR inh inconclusive, KAT2A inh inconclusive, TrxR1 substrate inactive and rTrxR1 inhibitor 0.631µM.
Screening Cn1c(SCC(=O)NCc2ccco2)nnc1-c1ccc(NC(=O)c2ccccc2)cc1 returned TrxR1 substrate inactive and rTrxR1 inhibitor inactive.
For CC(=O)c1cccc(NC(=O)c2ccc3c(c2)OCO3)c1 the results were VDR inh 79.4µM, KAT2A inh inactive, TrxR1 substrate inactive and rTrxR1 inhibitor inactive.
`Cc1cc(C(=O)OCC(=O)Nc2ccc(F)c(F)c2F)c(C)o1` gave VDR inh 79µM, KAT2A inh inactive, TrxR1 substrate inactive and rTrxR1 inhibitor inactive.
`CCCc1nn2c(=O)cc(COC(=O)c3ccc4c(c3)OCO4)nc2s1` gave VDR inh inactive, KAT2A inh inactive, TrxR1 substrate inactive and rTrxR1 inhibitor inactive.
O=C(N/N=C\C=C\c1ccco1)c1cncc(Br)c1 was read as VDR inh inconclusive, KAT2A inh inactive, TrxR1 substrate inactive and rTrxR1 inhibitor 50.1µM.
CSc1ccccc1C(=O)C1CCCN(C(=O)c2cncs2)C1 (configuration not stated) was read as VDR inh 31.6µM, KAT2A inh inactive, TrxR1 substrate inactive and rTrxR1 inhibitor inactive.
Screening O=C(CCNc1ccc(Cc2ccncc2)cc1)c1ccc([N+](=O)[O-])cc1 returned VDR inh inconclusive, KAT2A inh inactive, TrxR1 substrate inactive and rTrxR1 inhibitor 15.8µM.

Screening data (PubChem BioAssay)
